Our source for the z-score and composite z-score values is PubChem BioAssay.

Calls of active or inactive are those of the source.

Assay [1] in a line: optical density shifts of acrAB sulA E. coli – strain DRC41, OD650, 48 h, E. coli filamentation inducer project, primary screen (AID 1152).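 Note: E. coli MC1000 strain DRC41 lacking acrAB efflux pump and sulA.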 To be noted: higher = more signal, called active from +8 up or from −8 down.
Assay [2] in a line: probe aLefty1 binding on compound microarray – biochemical, small-molecule microarray, 635/667 nm fluorescence, primary screen (AID 1153).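 Note: score merges spot fluorescence with signal-to-noise ratio from the scanned slide images.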 The settings on record: higher = more signal.
Assay [3] can be described thus: plasmodial surface anion channel blockers, osmotic lysis – cell-based, P. falciparum Indochina, OD700, 1 h, primary screen (AID 1154). To be noted: P. falciparum Indochina infected RBC osmotic lysis, higher = more signal, called active from +8 up or from −8 down.
Assay [4] in a line: plasmodial surface anion channel blockers, osmotic lysis – cell-based, P. falciparum Indochina, OD700, 2 h, primary screen (AID 1155).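 Note: lysis reports solute entry through the parasite surface anion channel PSAC.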 The settings on record: P. falciparum Indochina infected erythrocytes, higher = more signal, called active from +8 up or from −8 down.
The nature of assay [5]: changes in parasitized red cell lysis, either direction – P. falciparum Indochina, OD700, 3 h, PSAC antagonist project, primary screen (AID 1156). The settings on record: P. falciparum-infected erythrocytes, osmotic lysis, higher = more signal, called active from +8 up or from −8 down.
Assay [6] in a line: plasmodial surface anion channel blockers, osmotic lysis – cell-based, P. falciparum Indochina, OD700, 18 h, primary screen (AID 1157). To be noted: P. falciparum Indochina infected erythrocytes, osmotic lysis OD700, 18 h; higher = more signal, called active from +8 up or from −8 down.
Assay [7] is described as follows: S6 kinase pathway phospho-S6 level changes – cell-based, A549, cytoblot, luminescence, serum-stimulated, primary screen (AID 1158).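 Note: serum-stimulated A549 lung adenocarcinoma cells; signal is phosphorylated S6 detected by cytoblot immunostaining with HRP secondary.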 To be noted: 5 h, higher = more signal.
Assay [8] addresses NADPH oxidase 2 (Homo sapiens) (UniProt P04839). The assay can be described thus: compounds shifting NOX2 Amplex Red fluorescence – cell-based, HEK293-NOX2, PMA-stimulated, NOX inhibitor project, primary screen (AID 1159). Note: test concentration not given here. To be noted: 45 min, higher = more signal, called active from +8 up or from −8 down.
The target in assay [9] is NADPH oxidase 4 (Homo sapiens) (UniProt Q9NPH5). The assay can be described thus: compounds shifting NOX4 Amplex Red fluorescence – cell-based, HEK293-NOX4, tetracycline-induced, NOX inhibitor project, primary screen (AID 1160). To be noted: HEK293-NOX4, Amplex Red H2O2 fluorescence, 45 min; higher = more signal, called active from +8 up or from −8 down.
In assay [10] the target is NADPH oxidase 5 (Homo sapiens) (UniProt Q96PH1). The assay can be described thus: compounds shifting NOX5 Amplex Red fluorescence – cell-based, HEK293-NOX5, NOX inhibitor project, primary screen (AID 1161). To be noted: HEK293-NOX5, ionomycin, 45 min, higher = more signal.
A short description of assay [11]: compound effects on lung adenocarcinoma cell viability – A549, calcein-AM fluorescence, 48 h, basal, profiling panel (AID 1162). Note: test concentration not given here. The settings on record: higher = more signal.
Assay [12] in a line: compound effects on differentiated 3T3-L1 adipocyte viability – cell-based, 3T3-L1 adipocytes, calcein-AM fluorescence, 48 h, basal, profiling panel (AID 1163). Note: test concentration not given here. To be noted: 3T3-L1 adipocytes viability, higher = more signal.
Assay [13] in a line: compound effects on hepatocellular carcinoma cell viability – HepG2, calcein-AM fluorescence, 48 h, basal, profiling panel (AID 1164). Note: test concentration not given here. The settings on record: higher = more signal.
Assay [14] can be described thus: compound effects on multiple myeloma cell viability – MM1S, calcein-AM fluorescence, 48 h, basal, profiling panel (AID 1165).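 Note: viability of MM1S multiple myeloma cells under basal unstimulated conditions; test concentration not given here.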 To be noted: higher = more signal.
Assay [15] can be described thus: calcein-AM signal in unstimulated myeloma cells – cell-based, calcein-AM fluorescence, 48 h, PK04 Diversity Set, profiling panel (AID 1166).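 Note: cells grown under basal conditions without added stimulus; test concentration not given here.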 To be noted: RPMI8226 myeloma viability, higher = more signal.
Assay [16] in a line: JC-1 mitochondrial signal, unstimulated HepG2 cells – cell-based, JC-1 fluorescence, 24 h, 100 nL compound, profiling panel (AID 1167). Note: test concentration not given here. The settings on record: HepG2 mitochondrial potential, higher = more signal.
Assay [17] is described as follows: JC-1 mitochondrial signal, unstimulated adipocytes – cell-based, JC-1 fluorescence, 3T3-L1 adipocytes, 24 h, 100 nL compound, profiling panel (AID 1168). Note: test concentration not given here. To be noted: JC-1 mitochondrial fluorescence, higher = more signal, called active from +8 up or from −8 down.
Assay [18] is described as follows: JC-1 mitochondrial signal, unstimulated myeloma cells – cell-based, JC-1 fluorescence, RPMI8226, 24 h, 100 nL compound, profiling panel (AID 1169). Note: test concentration not given here. The settings on record: JC-1 mitochondrial potential fluorescence, higher = more signal.
Assay [19] in a line: JC-1 mitochondrial signal, unstimulated MM1S myeloma – cell-based, JC-1 fluorescence, 24 h, 100 nL compound, profiling panel (AID 1170). Note: test concentration not given here. To be noted: MM1S mitochondrial potential, higher = more signal.
The nature of assay [20]: resazurin metabolic signal in A549 cells – cell-based, resazurin fluorescence, 24 h, PK04 Diversity Set, profiling panel (AID 1171). Note: test concentration not given here. The settings on record: A549 viability, higher = more signal, called active from +8 up or from −8 down.

Chain of NADPH oxidase 4 (Homo sapiens) (Q9NPH5 whole entry, looked up): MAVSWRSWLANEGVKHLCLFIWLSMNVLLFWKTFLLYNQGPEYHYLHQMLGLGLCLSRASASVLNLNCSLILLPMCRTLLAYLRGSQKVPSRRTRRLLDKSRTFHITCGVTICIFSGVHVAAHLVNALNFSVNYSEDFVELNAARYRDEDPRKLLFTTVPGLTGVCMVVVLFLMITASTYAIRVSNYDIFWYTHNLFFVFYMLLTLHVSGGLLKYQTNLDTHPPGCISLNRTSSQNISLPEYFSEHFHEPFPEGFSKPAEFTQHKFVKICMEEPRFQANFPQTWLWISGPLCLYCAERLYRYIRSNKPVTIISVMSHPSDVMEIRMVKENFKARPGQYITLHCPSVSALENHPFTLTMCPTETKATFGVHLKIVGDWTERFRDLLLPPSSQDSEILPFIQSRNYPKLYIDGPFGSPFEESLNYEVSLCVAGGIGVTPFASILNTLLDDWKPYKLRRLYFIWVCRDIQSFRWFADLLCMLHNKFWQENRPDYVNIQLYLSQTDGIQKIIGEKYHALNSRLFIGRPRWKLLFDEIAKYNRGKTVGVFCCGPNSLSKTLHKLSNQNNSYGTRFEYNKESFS
Chain of NADPH oxidase 5 (Homo sapiens) (Q96PH1 whole entry, looked up): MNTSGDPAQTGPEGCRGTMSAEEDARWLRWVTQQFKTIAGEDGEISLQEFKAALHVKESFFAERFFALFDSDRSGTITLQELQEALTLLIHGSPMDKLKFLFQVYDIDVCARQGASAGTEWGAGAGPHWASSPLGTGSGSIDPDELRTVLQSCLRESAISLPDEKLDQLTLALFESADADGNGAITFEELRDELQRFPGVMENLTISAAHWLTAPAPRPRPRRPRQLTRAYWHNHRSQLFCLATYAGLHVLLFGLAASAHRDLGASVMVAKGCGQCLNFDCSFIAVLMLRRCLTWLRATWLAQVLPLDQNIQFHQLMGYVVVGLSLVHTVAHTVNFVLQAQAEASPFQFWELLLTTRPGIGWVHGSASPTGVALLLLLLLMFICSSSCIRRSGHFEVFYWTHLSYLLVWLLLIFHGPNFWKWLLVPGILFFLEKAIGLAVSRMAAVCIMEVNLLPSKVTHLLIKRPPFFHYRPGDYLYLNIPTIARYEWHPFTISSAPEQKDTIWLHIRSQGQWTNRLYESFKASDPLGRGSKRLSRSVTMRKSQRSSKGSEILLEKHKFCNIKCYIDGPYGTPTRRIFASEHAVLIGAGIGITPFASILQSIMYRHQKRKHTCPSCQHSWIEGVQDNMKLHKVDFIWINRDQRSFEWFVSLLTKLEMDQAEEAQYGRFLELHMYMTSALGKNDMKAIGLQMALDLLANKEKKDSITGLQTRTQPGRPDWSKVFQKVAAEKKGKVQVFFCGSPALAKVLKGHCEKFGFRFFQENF
Chain of NADPH oxidase 2 (Homo sapiens) (P04839 whole entry, looked up): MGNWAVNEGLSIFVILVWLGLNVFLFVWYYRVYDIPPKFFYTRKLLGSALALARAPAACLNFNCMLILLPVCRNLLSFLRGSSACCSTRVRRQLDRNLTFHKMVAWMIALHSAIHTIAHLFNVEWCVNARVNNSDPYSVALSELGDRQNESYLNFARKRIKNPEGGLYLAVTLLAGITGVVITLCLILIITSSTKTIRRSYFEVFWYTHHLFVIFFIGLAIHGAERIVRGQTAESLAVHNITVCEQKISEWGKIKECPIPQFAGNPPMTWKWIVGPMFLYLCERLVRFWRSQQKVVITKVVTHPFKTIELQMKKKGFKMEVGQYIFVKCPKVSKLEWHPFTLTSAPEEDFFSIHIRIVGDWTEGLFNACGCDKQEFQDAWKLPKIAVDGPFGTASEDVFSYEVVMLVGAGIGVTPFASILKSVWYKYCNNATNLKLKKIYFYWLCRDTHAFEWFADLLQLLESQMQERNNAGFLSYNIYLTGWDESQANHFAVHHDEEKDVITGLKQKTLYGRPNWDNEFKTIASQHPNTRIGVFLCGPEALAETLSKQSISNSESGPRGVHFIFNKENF

Consider `CC(C)=CCCC(C)=CC(O)C1C=CC2C(=O)N(c3ccccc3)C(=O)C2N1Nc1ccc(C(C)C)cc1` (stereo not given), for which the z-score is -0.843 (inactive) in assay [1]; 0.934 (inactive) in assay [3]; 0.219 (inactive) in [4]; 0.391 (inactive) in assay [5]; 0.729 (inactive) in assay [6]; -0.765 in assay [7]. Also, the z-score in [8] is -1.11 (inactive); in assay [9] it was -1.15 (inactive); in [10], -1.34; in [11], -1.27; in assay [12], -0.276; in assay [13] it was -0.964. The z-score was 0.105 in [14]; -0.589 in [15]; -1.09 in assay [16]; -0.696 (inactive) in assay [17]; 0.465 in assay [18]; 1.06 in assay [19]. Further, the z-score in assay [20] is 0.38 (inactive). In [2], this molecule came in with a composite z-score of 0.201.
For `O=C1OCC=C[C@H]2OC34C=CCN(CCN5CCOCC5)C(=O)[C@H]3N(CCO)C(=O)[C@@H]4[C@@H]12` (stereo not given in full), the z-score is -0.738 (inactive) in assay [1]; 0.418 (inactive) in assay [3]; 0.009 (inactive) in [4]; -0.392 (inactive) in assay [5]; 0.33 (inactive) in [6]; -0.822 in [7]. The z-score was 1.4 (inactive) in [8]; 0.628 (inactive) in assay [9]; 1.72 in [10]; -0.157 in [11]; 0.196 in [12]; 0.804 in assay [13]. The z-score is -0.635 in [14]; -0.253 in assay [15]; -0.464 in assay [16]; 0.00617 (inactive) in assay [17]; -0.299 in assay [18]; 0.292 in assay [19]. For the same molecule, the z-score in [20] is -0.124 (inactive). Further, the composite z-score in [2] is -0.279.
For `CC(C)(C)OC(=O)CC[C@]1(C(N)=O)N=C(c2ccc(OCCCO)cc2)O[C@H]1c1ccccc1`, the z-score in assay [1] is -0.179 (inactive); in assay [3] it was 6.16 (inactive); in [4], -0.927 (inactive); in assay [5], -0.524 (inactive); in [6], -0.367 (inactive); in assay [7], 0.0312. For the same molecule, the z-score in assay [8] was 0.266 (inactive); in [9], -1.12 (inactive); in assay [10], 0.814; in [11] it was -0.73; in assay [12], 0.13; in [13] it was -0.61. Besides, the z-score in [14] is -0.415; in [15], 0.37; in [16] it was -1.26; in [17], -0.709 (inactive); in [18], 0.816; in [19] it was 0.335. In addition, the z-score in [20] was -0.164 (inactive). Further, the composite z-score in assay [2] is 0.762.
Turning to `COc1cc(OC)c(C(O)C2C=CC3C(=O)NC(=O)C3N2Nc2ccccn2)cc1Br` (stereo not given), the z-score is -0.718 (inactive) in assay [1]; 1.54 (inactive) in assay [3]; 0.783 (inactive) in [4]; 0.332 (inactive) in assay [5]; 0.876 (inactive) in assay [6]; -0.732 in [7]. Moreover, the z-score in [8] is -0.0691 (inactive); in assay [9], -2.81 (inactive); in [10], -2.05; in [11], 0.837; in assay [12] it was -1.06; in assay [13], 0.224. Moreover, the z-score is -0.459 in assay [14]; -0.0109 in assay [15]; -0.866 in assay [16]; 0.0212 (inactive) in assay [17]; 0.217 in [18]; 0.171 in assay [19]. Moreover, the z-score in assay [20] was -0.924 (inactive). In addition, the composite z-score in assay [2] is -0.172.
